Results as given in article PMC12820563, “FoxP3 forms a head-to-head dimer in vivo and stabilizes its multimerization on adjacent microsatellites”.
Whole data set: some 16,000 sequences, median “rpm ratio (pull-down/input)” near 0.5, cut for the highest 2% near 5.5. The full list was thinned out, with the highest values kept by preference.

Target: T1, MBP-FoxP3dN (Mus musculus, UniProt Q99JB6 188-423)
T1 sequence: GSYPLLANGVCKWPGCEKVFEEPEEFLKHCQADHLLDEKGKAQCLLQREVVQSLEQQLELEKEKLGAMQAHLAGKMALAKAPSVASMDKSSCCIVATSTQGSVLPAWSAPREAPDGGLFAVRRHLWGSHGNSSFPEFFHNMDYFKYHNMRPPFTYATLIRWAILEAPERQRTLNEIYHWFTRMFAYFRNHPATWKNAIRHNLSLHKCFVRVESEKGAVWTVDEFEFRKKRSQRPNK
Test: PD-seq (MBP pull-down with sequencing); 20 mM Tris-HCl pH 7.5, 100 mM NaCl, 1.5 mM MgCl2, 0.4 uM protein, 0.1 uM dsDNA library, 30 min, room temperature, amylose pull-down; high values mean tight binding
Conditions: protein: recombinant; tags: His6-MBP; chain copies: 2; dsDNA, one strand shown
Summary of the method: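 Binding is reads-per-million enrichment of pull-down over input, with replicates pooled. It comes from 30 min room-temperature incubation in Tris pH 7.5 buffer with NaCl and MgCl2 of 0.4 µM His6-MBP-tagged, N-terminally truncated mouse FoxP3 or FoxP1 fragment from E. coli with 0.1 µM Klenow-filled degenerate double-stranded DNA library, followed by amylose resin capture, three washes and Illumina sequencing of the released DNA.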

Sequence | binding signal
GATGATTGTTCTCCCAGCTGATGAATTGCGGTCATCGAGTAAACAAATTTTCCTAATCTTTCTGTTCAAGCGCCATCTAC | 1.01 RPM ratio (pull-down/input)
GATGATTGTTCTCCCAGCTGATGAATTCTTTTACTCGAGTAAACAAATTTTCCTAATCTTTCTGTTCAAGCGCCATCTAC | 0.312 RPM ratio (pull-down/input)
GATGATTGTTCTCCCAGCTGATGAATTAGTCTTATCGAGTAAACAAATTTTCCTAATCTTTCTGTTCAAGCGCCATCTAC | 0.725 RPM ratio (pull-down/input)
GATGATTGTTCTCCCAGCTGATGAATTTGTTGATTCGAGTAAACAAATTTTCCTAATCTTTCTGTTCAAGCGCCATCTAC | 7.3 RPM ratio (pull-down/input)
GATGATTGTTCTCCCAGCTGATGAATTAGACCAGTCGAGTAAACAAATTTTCCTAATCTTTCTGTTCAAGCGCCATCTAC | 0.233 RPM ratio (pull-down/input)
GATGATTGTTCTCCCAGCTGATGAATTCCGCCATTCGAGTAAACAAATTTTCCTAATCTTTCTGTTCAAGCGCCATCTAC | 5.49 RPM ratio (pull-down/input)
GATGATTGTTCTCCCAGCTGATGAATTGATTTATTCGAGTAAACAAATTTTCCTAATCTTTCTGTTCAAGCGCCATCTAC | 2.58 RPM ratio (pull-down/input)
GATGATTGTTCTCCCAGCTGATGAATTACGCCATTCGAGTAAACAAATTTTCCTAATCTTTCTGTTCAAGCGCCATCTAC | 5.04 RPM ratio (pull-down/input)
GATGATTGTTCTCCCAGCTGATGAATTACTATCGTCGAGTAAACAAATTTTCCTAATCTTTCTGTTCAAGCGCCATCTAC | 0.509 RPM ratio (pull-down/input)
GATGATTGTTCTCCCAGCTGATGAATTTTTATTCTCGAGTAAACAAATTTTCCTAATCTTTCTGTTCAAGCGCCATCTAC | 0.391 RPM ratio (pull-down/input)
GATGATTGTTCTCCCAGCTGATGAATTTTGCCACTCGAGTAAACAAATTTTCCTAATCTTTCTGTTCAAGCGCCATCTAC | 5.96 RPM ratio (pull-down/input)
GATGATTGTTCTCCCAGCTGATGAATTGTTATTGTCGAGTAAACAAATTTTCCTAATCTTTCTGTTCAAGCGCCATCTAC | 6.63 RPM ratio (pull-down/input)
GATGATTGTTCTCCCAGCTGATGAATTTCTGTATTCGAGTAAACAAATTTTCCTAATCTTTCTGTTCAAGCGCCATCTAC | 1.38 RPM ratio (pull-down/input)
GATGATTGTTCTCCCAGCTGATGAATTTGAGTTTTCGAGTAAACAAATTTTCCTAATCTTTCTGTTCAAGCGCCATCTAC | 0.885 RPM ratio (pull-down/input)
GATGATTGTTCTCCCAGCTGATGAATTTGTTGCATCGAGTAAACAAATTTTCCTAATCTTTCTGTTCAAGCGCCATCTAC | 7.07 RPM ratio (pull-down/input)
GATGATTGTTCTCCCAGCTGATGAATTTAGCTACTCGAGTAAACAAATTTTCCTAATCTTTCTGTTCAAGCGCCATCTAC | 1.83 RPM ratio (pull-down/input)
GATGATTGTTCTCCCAGCTGATGAATTGGAAGCATCGAGTAAACAAATTTTCCTAATCTTTCTGTTCAAGCGCCATCTAC | 0.654 RPM ratio (pull-down/input)
GATGATTGTTCTCCCAGCTGATGAATTTGTCTATTCGAGTAAACAAATTTTCCTAATCTTTCTGTTCAAGCGCCATCTAC | 5.7 RPM ratio (pull-down/input)

Sequence | binding signal
GATGATTGTTCTCCCAGCTGATGAATTTCTTATGTCGAGTAAACAAATTTTCCTAATCTTTCTGTTCAAGCGCCATCTAC | 0.657 RPM ratio (pull-down/input)
GATGATTGTTCTCCCAGCTGATGAATTTTCTCGCTCGAGTAAACAAATTTTCCTAATCTTTCTGTTCAAGCGCCATCTAC | 0.241 RPM ratio (pull-down/input)
GATGATTGTTCTCCCAGCTGATGAATTGTTTGTGTCGAGTAAACAAATTTTCCTAATCTTTCTGTTCAAGCGCCATCTAC | 8.22 RPM ratio (pull-down/input)
GATGATTGTTCTCCCAGCTGATGAATTGATGACATCGAGTAAACAAATTTTCCTAATCTTTCTGTTCAAGCGCCATCTAC | 1.05 RPM ratio (pull-down/input)
GATGATTGTTCTCCCAGCTGATGAATTGCTTGTCTCGAGTAAACAAATTTTCCTAATCTTTCTGTTCAAGCGCCATCTAC | 1.71 RPM ratio (pull-down/input)
GATGATTGTTCTCCCAGCTGATGAATTCTGTTGGTCGAGTAAACAAATTTTCCTAATCTTTCTGTTCAAGCGCCATCTAC | 5.56 RPM ratio (pull-down/input)
GATGATTGTTCTCCCAGCTGATGAATTCTTAGTTTCGAGTAAACAAATTTTCCTAATCTTTCTGTTCAAGCGCCATCTAC | 0.302 RPM ratio (pull-down/input)
GATGATTGTTCTCCCAGCTGATGAATTTGTTATTTCGAGTAAACAAATTTTCCTAATCTTTCTGTTCAAGCGCCATCTAC | 7.62 RPM ratio (pull-down/input)
GATGATTGTTCTCCCAGCTGATGAATTGCATTATTCGAGTAAACAAATTTTCCTAATCTTTCTGTTCAAGCGCCATCTAC | 3.3 RPM ratio (pull-down/input)
GATGATTGTTCTCCCAGCTGATGAATTTTCTTTGTCGAGTAAACAAATTTTCCTAATCTTTCTGTTCAAGCGCCATCTAC | 1.15 RPM ratio (pull-down/input)
GATGATTGTTCTCCCAGCTGATGAATTCTGCTGTTCGAGTAAACAAATTTTCCTAATCTTTCTGTTCAAGCGCCATCTAC | 3.41 RPM ratio (pull-down/input)
GATGATTGTTCTCCCAGCTGATGAATTGGTGTGGTCGAGTAAACAAATTTTCCTAATCTTTCTGTTCAAGCGCCATCTAC | 1.32 RPM ratio (pull-down/input)
GATGATTGTTCTCCCAGCTGATGAATTCCAGCTGTCGAGTAAACAAATTTTCCTAATCTTTCTGTTCAAGCGCCATCTAC | 0.355 RPM ratio (pull-down/input)
GATGATTGTTCTCCCAGCTGATGAATTGTAACCGTCGAGTAAACAAATTTTCCTAATCTTTCTGTTCAAGCGCCATCTAC | 0.518 RPM ratio (pull-down/input)
GATGATTGTTCTCCCAGCTGATGAATTGGACCATTCGAGTAAACAAATTTTCCTAATCTTTCTGTTCAAGCGCCATCTAC | 0.374 RPM ratio (pull-down/input)
GATGATTGTTCTCCCAGCTGATGAATTCTGCAGCTCGAGTAAACAAATTTTCCTAATCTTTCTGTTCAAGCGCCATCTAC | 2.66 RPM ratio (pull-down/input)
GATGATTGTTCTCCCAGCTGATGAATTTGGGCATTCGAGTAAACAAATTTTCCTAATCTTTCTGTTCAAGCGCCATCTAC | 4.79 RPM ratio (pull-down/input)
